# Test system: TGFBR1
# Conditions: concentration: 1 μM, replicates: in singlicate; n = 1
# 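Also: KINOMEscan kinase panel screen.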
row,SMILES,%Inh [%]
1,O=C(O)COc1ncnc2cc(-c3ccc4[nH]ncc4c3)sc12,10
2,Nc1nc(-c2nccs2)c(-c2ccnc3ccccc23)s1 [GW693542],27
3,Cn1cncc1-c1ccc2ncnc(Nc3ccc(OCc4ccccc4)cc3)c2c1 [GW320571],5
4,O=C(Nc1ccc2c(c1)OCO2)NC1CCN(c2ccnc(Nc3ccc(F)cc3)n2)C1 (stereo not drawn) [GSK1379724],28
5,Cc1ccccc1-n1cnc2c(N)ncnc21 [SKF-97510],0
6,Cn1ccc2ncnc(Oc3ccc(NC(=O)Nc4ccccc4)cc3)c21,0
7,O=C1NC(=O)C(N2CCc3ccccc32)=C1c1ccccc1Cl [SB-373598],9
8,O=C(Nc1ccccc1)Nc1cccc(Oc2ccc3nccn3n2)c1,5
9,Nc1ncnc2[nH]c(-c3ccccc3)nc12 [AH5015],10
10,CS(=O)(=O)c1ccc(-c2c(-c3ncn[nH]3)sc(N3CCOCC3)c2C#N)cc1,12
11,Cc1c(O)cccc1Nc1ccnc2ccc(C(F)(F)F)cc12.Cl [GW466413],2
12,CS(=O)(=O)c1ccc(-c2nc3n(c2-c2ccncc2)CCC3)cc1 [SKF-105942],15
13,Cc1cc(NCC(c2ccccc2)c2ccccc2)nc(NCc2ccc(C(F)(F)F)cc2)n1 [GW497681],22
14,Cl.NC(=O)c1cccc(Nc2nccc(Nc3ccc(Oc4cccc(Cl)c4)c(Cl)c3)n2)c1 [GW659008],0
15,CC(C)(C)c1ccc(C(=O)Nc2cn3cc(Cl)ccc3n2)cc1,0
16,O=c1cc(N2CCOCC2)nc2n(Cc3cccc(Cl)c3Cl)ccn12 [GSK2286295],0
17,CCCc1ccc(S(=O)(=O)NC2CCN(c3ccnc(Nc4ccc(F)cc4)n3)C2)cc1 (stereo not drawn) [GSK1379715],0
18,O=S(=O)(c1ccc(-c2ccnc3[nH]ccc23)cc1)N1CCCC1 [GSK846226],0
19,COc1ccc(C2=C(Nc3cccc(C(=O)O)c3)C(=O)NC2=O)cc1 [SB-390765],1

# Test system: TGFBR2
# Conditions: concentration: 1 μM, replicates: in singlicate; n = 1
row,SMILES,%Inh [%]
1,Cl.c1ccc(-c2n[nH]cc2-c2ccnc(-c3ccc(CN4CCOCC4)cc3)c2)nc1 [GW776245],87
2,Cc1nnc(-c2ccc3occ(-c4ccc(S(C)=O)cc4)c3c2)[nH]1 (stereo not drawn),0
3,Cn1ccc2ncnc(Oc3ccc(Nc4nc5ccccc5[nH]4)cc3)c21,0
4,COc1cc2ncn(-c3cc(OCC4CCCO4)c(C(N)=O)s3)c2cc1OC (stereo not drawn) [GSK204607],0
5,Cc1cccc(-c2nc(-c3ccc(S(C)(=O)=O)cc3)sc2-c2ccnc(NCCc3ccccc3)c2)c1,0
6,COC(=O)c1c(-c2ccccc2)c2cc(C(=O)O)ccc2c(=O)n1Cc1ccccc1,8
7,Cl.Oc1ccc(-c2nc(-c3ccccc3)[nH]c2-c2ccncc2)cc1 [SB-428218],7
8,CC(=O)Nc1nc2cnc(Nc3cc(NC(=O)c4cccc(CCC#N)c4)ccc3C)nc2s1,0
9,CSc1nn2c(=O)cc(N3CCOCC3)nc2n1Cc1cccc(C(F)(F)F)c1C [GSK2363608],0
10,O=C(Nc1n[nH]c2nc(-c3nccs3)c(Br)cc12)C1CCCC1 [SB-742609],0
11,CCn1c(-c2ccccn2)nc2cnccc21 [SB-736398],10
12,NC(=O)c1nnc2ccccc2c1N,0
13,COc1ccc(Nc2nccc(NCCNC(=O)Nc3ccccc3F)n2)cc1 [GSK1379901],0
14,Cc1cc(N2Cc3ccccc3C2)nc(Nc2ccc(S(=O)(=O)N3CCOCC3)cc2)n1.Cl [GSK1669917],0
15,CC1=C(C(=O)Nc2cc3cn[nH]c3cc2F)C(c2ccc(C(F)(F)F)cc2)CC(=O)N1 (stereo not drawn) [GSK429286],0
16,COC(=O)c1c(-c2ccccc2)c2cc(OC)ccc2c(=O)n1Cc1ccccc1,0
17,O=C(O)COc1ncnc2cc(-c3ccc4[nH]ncc4c3)sc12,18
18,Nc1nc(-c2nccs2)c(-c2ccnc3ccccc23)s1 [GW693542],55

row,SMILES,%Inh [%]
1,Cn1cncc1-c1ccc2ncnc(Nc3ccc(OCc4ccccc4)cc3)c2c1 [GW320571],29
2,O=C(Nc1ccc2c(c1)OCO2)NC1CCN(c2ccnc(Nc3ccc(F)cc3)n2)C1 (stereo not drawn) [GSK1379724],0
3,Cc1ccccc1-n1cnc2c(N)ncnc21 [SKF-97510],0
4,Cn1ccc2ncnc(Oc3ccc(NC(=O)Nc4ccccc4)cc3)c21,0
5,O=C1NC(=O)C(N2CCc3ccccc32)=C1c1ccccc1Cl [SB-373598],10
6,O=C(Nc1ccccc1)Nc1cccc(Oc2ccc3nccn3n2)c1,9
7,Nc1ncnc2[nH]c(-c3ccccc3)nc12 [AH5015],9
8,CS(=O)(=O)c1ccc(-c2c(-c3ncn[nH]3)sc(N3CCOCC3)c2C#N)cc1,10
9,Cc1c(O)cccc1Nc1ccnc2ccc(C(F)(F)F)cc12.Cl [GW466413],8
10,CS(=O)(=O)c1ccc(-c2nc3n(c2-c2ccncc2)CCC3)cc1 [SKF-105942],0
11,Cc1cc(NCC(c2ccccc2)c2ccccc2)nc(NCc2ccc(C(F)(F)F)cc2)n1 [GW497681],0
12,Cl.NC(=O)c1cccc(Nc2nccc(Nc3ccc(Oc4cccc(Cl)c4)c(Cl)c3)n2)c1 [GW659008],12
13,CC(C)(C)c1ccc(C(=O)Nc2cn3cc(Cl)ccc3n2)cc1,0
14,O=c1cc(N2CCOCC2)nc2n(Cc3cccc(Cl)c3Cl)ccn12 [GSK2286295],0
15,CCCc1ccc(S(=O)(=O)NC2CCN(c3ccnc(Nc4ccc(F)cc4)n3)C2)cc1 (stereo not drawn) [GSK1379715],0
16,O=S(=O)(c1ccc(-c2ccnc3[nH]ccc23)cc1)N1CCCC1 [GSK846226],0
17,COc1ccc(C2=C(Nc3cccc(C(=O)O)c3)C(=O)NC2=O)cc1 [SB-390765],0
